40 molecules from PubChem BioAssay can be followed below.

Values without a mark were called inactive. No rule for the calls is given here.

The target of the experiment is L-lactate dehydrogenase (Plasmodium falciparum (isolate CDC / Honduras)) (UniProt Q27743). The experiment is described as follows: PfLDH activity inhibition – cell lysate, 3D7 strain, counter-screen for P. falciparum growth inhibition project (AID 2304).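 Also: 0% = vehicle and 100% = reference inhibitor.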 Conditions: P. falciparum 3D7 crude extract, LDH APAD/NBT absorbance; at 2 µM; stronger effect = higher value.
Sequence of L-lactate dehydrogenase (Plasmodium falciparum (isolate CDC / Honduras)) (Q27743 whole entry, looked up): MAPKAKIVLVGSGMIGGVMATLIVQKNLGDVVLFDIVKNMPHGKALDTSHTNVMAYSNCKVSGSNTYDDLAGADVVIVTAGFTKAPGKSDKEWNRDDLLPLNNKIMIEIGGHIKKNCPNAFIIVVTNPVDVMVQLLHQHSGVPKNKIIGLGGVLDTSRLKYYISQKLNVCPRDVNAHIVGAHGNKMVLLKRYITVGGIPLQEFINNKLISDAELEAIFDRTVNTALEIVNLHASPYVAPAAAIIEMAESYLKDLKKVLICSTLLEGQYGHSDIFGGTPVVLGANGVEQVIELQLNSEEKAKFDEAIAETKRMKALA
Take `FC(F)(F)c1ccc2nc(-c3cccc(-c4ccc(CNCc5cnn(-c6ccccc6)n5)cc4)c3)[nH]c2c1`: the inhibition was -4%.

On to `N=C(N)c1cc(Cl)cc(NC(=O)Nc2cc(Cl)cc(C(=N)N)c2)c1`, for which the inhibition is -7%.

As to `COc1cccc(C=CC(=O)N(CCN)Cc2ccccc2)c1`, the inhibition was -3%.

On to `Cn1nc(C(F)(F)F)c(-c2ccc(Br)cc2)c1NC(=O)Cc1ccccc1F`, for which the inhibition is -1%.

For `CN(C)CCCN1C(=O)c2[nH]nc(-c3ccc(Cl)cc3O)c2C1c1ccc(Cl)cc1` (stereo not given), the inhibition was 4%.

For the molecule `COc1ccc2nc(-c3cc(-c4ccc(NC(=O)C(C)C)cc4)cnc3N)[nH]c2c1`, the inhibition was 3%.

`COc1cc(NC(=O)c2nn(CCCN3CCC(N4CCCC4)CC3)cc2-c2ccc(Cl)c(Cl)c2)cc(OC)c1OC`: the inhibition is -5%.

Regarding `O=C(Nc1ccccc1)Nc1cccc(-c2cc(CNCCc3ccccc3)sc2-c2ccncc2)c1`, the inhibition is 7%.

Turning to `O=C(Nc1cccc(C(F)(F)F)c1)NC1CCN(c2ccnc3cc(Cl)ccc23)C1` (stereo not given), the inhibition is 6%.

Turning to `Cc1onc(-c2c(Cl)cccc2Cl)c1C(=O)NC1=NC(C)(C)ON1c1ccccc1`, the inhibition is 1%.

Turning to `CCOc1ccccc1C(=O)Nc1cccc(-c2nc3ncccn3c2C)c1`, the inhibition is -6%.

For the molecule `CCOc1cc(C)c(C2CCN(CCCCNC(=O)c3ccc(NC(=O)c4ccc(Cl)cc4)cc3)CC2)cc1C`, the inhibition was 1%.

Take `CC(C)Cn1cc(C2CCN(CCN3CCC(CNC(=O)c4ccc(NC(=O)c5cc(Cl)cc(Cl)c5)cc4)CC3)CC2)c2ccccc21`: the inhibition was -2%.

With `Fc1ccc2nc(-c3ccc(-c4ccc(CN5CCN(CCN6CCOCC6)CC5)cc4)s3)[nH]c2c1`, the inhibition was -3%.

`COc1ccc(-c2nc(NC(=O)Cc3ccc4c(c3)OCCO4)sc2C)cc1`: the inhibition was 2%.

For the molecule `Nc1ccc(-c2cc(Cl)cc(Cl)c2)cc1-c1cc2ccccc2[nH]1`, the inhibition was 0%.

Regarding `CC(CNc1ccnc(Nc2ccc3[nH]c(=O)[nH]c3c2)n1)c1ccccc1` (stereo not given), the inhibition was 6%.

On to `CCCCCCCN1CC[C@@H](CCCc2ccnc3ccc(OC)cc23)[C@@H](CNC)C1`, for which the inhibition was -2%.

Take `NC1(C(=O)O)Cc2ccc(Cl)cc2C1` (stereo not given): the inhibition is -3%.

Regarding `COc1ccc(CN(C)Cc2ccc(NC(=O)c3cccc4c(=O)c5cccc(C)c5[nH]c34)cc2)cc1OC`, the inhibition was -2%.

Regarding `Cc1ccc(-c2nc3ccc(C(=O)NC4CCN(Cc5ccccc5)CC4)cc3[nH]2)cc1`, the inhibition was -4%.

Consider `Cc1ccc(O)cc1Nc1ccnc2cc(-c3ccncc3)ccc12`, for which the inhibition was 6%.

For `O=S(=O)(Nc1cccc(CCN2CCC(N3CCCCC3)CC2)c1)c1cccc2cccnc12`, the inhibition was 1%.

Take `O=C(NC(=O)c1ccccc1)NC1CCN(c2ccnc3cc(Cl)ccc23)C1` (stereo not given): the inhibition was -2%.

With `Cc1c(Cl)cccc1S(=O)(=O)N1CCCCC(c2ccc(C(F)(F)F)cc2)=N1`, the inhibition was 5%.

As for `CC1CCCN(C(=O)C(C)Nc2cc(Cl)ccc2N2CCOCC2)C1` (stereo not given), the inhibition was -5%.

As for `Cc1cc(N(C)C)nc(Nc2ccc(NC(=O)c3ccccc3Cl)cc2)n1`, the inhibition was -2%.

As to `COc1cc(-c2nc(-c3ccccc3)c(-c3ccccc3)[nH]2)cc(OC)c1O`, the inhibition is -2%.

For the molecule `CCC(C)NC(=O)Nc1ccc(-c2cccc(-c3nc4c(C)cccc4[nH]3)c2)cc1` (stereo not given), the inhibition was 6%.

On to `N#Cc1cccc(CN2CCCN(Cc3cccc(C(=O)Nc4ccc(Cl)cc4)c3)CC2)c1`, for which the inhibition was 1%.

On to `CC(CCNc1c2ccccc2nc2ccccc12)N1CCN(C)CC1` (stereo not given), for which the inhibition was 5%.

Consider `CCN(CC)c1nc(N)c2c(N)nc3c(c2c1C#N)C(=O)CN3Cc1ccccc1`, for which the inhibition was -3%.

In the case of `Cc1ccc(-c2cc(C(=O)Nc3ccc(S(=O)(=O)N4CCOCC4)cc3)[nH]n2)c(O)c1C`, the inhibition was -5%.

As for `COc1ccc(Br)cc1/C=C/C(=O)Nc1ccc(C2CCN(C)CC2)cc1`, the inhibition was -3%.

Take `CC(C)Cn1c(N)cc(=O)n(C)c1=O`: the inhibition was 3%.

For the molecule `CC1(C)N=C(N)N=C(N)N1OCCCO`, the inhibition is -2%.

For the molecule `O=C(/C=C/c1ccc(Cl)c(Cl)c1)NCCCCCN1CCCN(C(=O)Nc2ccc(C(F)(F)F)cc2)CC1`, the inhibition was 3%.

Take `CCOC(=O)C(NC(=O)Cc1ccccc1)C(C)C` (stereo not given): the inhibition was 4%.

On to `COc1cc(Nc2ncnc3cc(OC)c(OC)cc23)cc([N+](=O)[O-])c1`, for which the inhibition is 8%.

As to `COc1cc2c(cc1OC)CN(c1cc(N)c3cc(OC)c(OC)cc3n1)CC2`, the inhibition is -3%.
